# Measurements from PMC7862700, “An all-to-all approach to the identification of sequence-specific readers for epigenetic DNA modifications on cytosine”.
# What was measured:
# Test in all cases: DAPPL (digital affinity profiling via proximity ligation, sequencing); 10 mM Tris-HCl pH 7.5, 50 mM NaCl, 1 mM DTT, 4% glycerol, room temperature, 30 min; GST-TFs on glutathione beads, 16-mer random dsDNA library, 0.1% formaldehyde crosslink after washing; high values mean tight binding
# FLI1 = biological target: T1, FLI1 (Homo sapiens, UniProt Q01543 1-452); settings: protein: recombinant; tags: N-terminal GST; dsDNA, one strand shown
# T1 sequence: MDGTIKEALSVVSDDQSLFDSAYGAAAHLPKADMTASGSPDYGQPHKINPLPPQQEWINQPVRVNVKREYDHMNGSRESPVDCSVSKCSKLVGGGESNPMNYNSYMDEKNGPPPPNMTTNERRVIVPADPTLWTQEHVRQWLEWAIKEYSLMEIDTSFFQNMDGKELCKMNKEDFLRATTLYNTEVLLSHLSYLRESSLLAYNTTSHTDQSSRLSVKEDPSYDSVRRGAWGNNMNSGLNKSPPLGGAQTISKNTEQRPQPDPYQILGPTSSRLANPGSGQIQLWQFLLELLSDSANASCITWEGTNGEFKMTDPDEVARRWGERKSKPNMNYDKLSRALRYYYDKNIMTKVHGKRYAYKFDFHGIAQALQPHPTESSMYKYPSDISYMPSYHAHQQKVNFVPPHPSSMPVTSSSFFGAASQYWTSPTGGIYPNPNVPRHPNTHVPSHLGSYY
# Procedure, shortened: (§1)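 Sequencing on an Illumina NextSeq500 followed washing, crosslinking with 0.1% formaldehyde, proximity ligation (BsaI/T4 ligase, 1 h, 37 °C) and PCR amplification of pools that had been incubated for 30 min at room temperature with 200 nmole of a random double-stranded 16-mer DNA library in Tris/NaCl/DTT/glycerol buffer. Each pool held DNA-barcoded human transcription factors, expressed in yeast as GST fusions and captured on glutathione beads, plus a tag-only sample. Binding signal is a hexamer's read frequency for a factor divided by its frequency in the tag-only sample.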
# ELK1 = biological target: T2, ELK1 (Homo sapiens, UniProt P19419 1-428); settings: protein: recombinant; tags: N-terminal GST; dsDNA, one strand shown
# T2 sequence: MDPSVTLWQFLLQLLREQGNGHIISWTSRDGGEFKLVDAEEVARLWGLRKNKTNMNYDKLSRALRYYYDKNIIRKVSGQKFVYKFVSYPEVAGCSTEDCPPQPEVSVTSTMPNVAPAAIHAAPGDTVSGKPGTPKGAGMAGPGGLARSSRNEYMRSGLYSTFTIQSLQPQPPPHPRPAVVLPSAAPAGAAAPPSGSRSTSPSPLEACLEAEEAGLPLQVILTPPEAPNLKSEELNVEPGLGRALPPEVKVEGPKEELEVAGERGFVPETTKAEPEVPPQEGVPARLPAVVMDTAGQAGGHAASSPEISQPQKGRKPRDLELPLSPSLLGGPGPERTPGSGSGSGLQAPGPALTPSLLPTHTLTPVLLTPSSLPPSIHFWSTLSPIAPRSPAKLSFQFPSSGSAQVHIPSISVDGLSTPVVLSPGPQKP
# Procedure, shortened: as §1
# GABPA = biological target: T3, GABPA (Homo sapiens, UniProt Q06546 1-454); settings: protein: recombinant; tags: N-terminal GST; dsDNA, one strand shown
# T3 sequence: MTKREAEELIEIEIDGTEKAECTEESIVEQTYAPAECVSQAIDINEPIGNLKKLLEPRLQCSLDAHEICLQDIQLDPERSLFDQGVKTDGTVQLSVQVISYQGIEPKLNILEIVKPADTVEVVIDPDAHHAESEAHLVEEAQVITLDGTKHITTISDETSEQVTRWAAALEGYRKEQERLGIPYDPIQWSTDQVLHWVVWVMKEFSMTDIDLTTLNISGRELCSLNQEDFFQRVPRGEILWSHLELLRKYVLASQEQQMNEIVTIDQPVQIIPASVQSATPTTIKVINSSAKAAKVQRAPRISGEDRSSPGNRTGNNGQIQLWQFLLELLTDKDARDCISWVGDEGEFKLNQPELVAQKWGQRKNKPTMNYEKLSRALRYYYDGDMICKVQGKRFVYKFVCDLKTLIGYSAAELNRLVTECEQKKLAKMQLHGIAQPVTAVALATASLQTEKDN
# Procedure, shortened: as §1
# ERG = biological target: T4, ERG (Homo sapiens, UniProt P11308 1-479); settings: protein: recombinant; tags: N-terminal GST; dsDNA, one strand shown
# T4 sequence: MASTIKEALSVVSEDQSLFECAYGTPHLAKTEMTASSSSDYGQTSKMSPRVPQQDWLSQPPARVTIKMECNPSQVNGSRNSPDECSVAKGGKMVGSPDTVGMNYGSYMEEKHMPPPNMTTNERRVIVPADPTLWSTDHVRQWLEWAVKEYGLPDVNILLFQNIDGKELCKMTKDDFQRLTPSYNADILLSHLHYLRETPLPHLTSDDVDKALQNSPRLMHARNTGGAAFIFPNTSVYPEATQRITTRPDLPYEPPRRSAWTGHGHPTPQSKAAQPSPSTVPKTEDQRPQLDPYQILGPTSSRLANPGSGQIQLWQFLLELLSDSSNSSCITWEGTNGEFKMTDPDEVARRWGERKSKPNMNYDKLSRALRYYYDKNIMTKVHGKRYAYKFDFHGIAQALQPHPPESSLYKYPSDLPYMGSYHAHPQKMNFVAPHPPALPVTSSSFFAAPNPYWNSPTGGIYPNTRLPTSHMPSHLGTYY
# Procedure, shortened: as §1
# ELF1 = ELF1 (Homo sapiens, UniProt P32519 1-619); settings: protein: recombinant; tags: N-terminal GST; dsDNA, one strand shown
# Chain of ELF1 (P32519 whole entry): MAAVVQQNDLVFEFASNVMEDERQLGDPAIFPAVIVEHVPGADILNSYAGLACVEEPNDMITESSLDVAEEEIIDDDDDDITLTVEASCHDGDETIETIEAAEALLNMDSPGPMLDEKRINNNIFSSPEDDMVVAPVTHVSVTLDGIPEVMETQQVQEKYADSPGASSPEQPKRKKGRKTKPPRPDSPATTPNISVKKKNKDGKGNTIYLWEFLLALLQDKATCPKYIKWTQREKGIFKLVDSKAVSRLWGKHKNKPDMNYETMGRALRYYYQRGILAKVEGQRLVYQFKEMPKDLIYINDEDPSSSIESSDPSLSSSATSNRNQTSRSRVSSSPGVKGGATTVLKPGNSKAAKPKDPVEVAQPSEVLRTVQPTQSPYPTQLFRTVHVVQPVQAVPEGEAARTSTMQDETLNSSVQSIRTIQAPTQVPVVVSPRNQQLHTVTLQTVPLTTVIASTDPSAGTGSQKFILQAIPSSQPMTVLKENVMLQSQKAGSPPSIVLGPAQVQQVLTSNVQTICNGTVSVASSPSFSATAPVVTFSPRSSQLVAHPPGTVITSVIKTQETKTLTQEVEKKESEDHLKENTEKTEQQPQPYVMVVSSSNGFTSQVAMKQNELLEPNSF
# Procedure, shortened: as §1
# EHF = biological target: T5, EHF (Homo sapiens, UniProt Q9NZC4 1-300); settings: protein: recombinant; tags: N-terminal GST; dsDNA, one strand shown
# T5 sequence: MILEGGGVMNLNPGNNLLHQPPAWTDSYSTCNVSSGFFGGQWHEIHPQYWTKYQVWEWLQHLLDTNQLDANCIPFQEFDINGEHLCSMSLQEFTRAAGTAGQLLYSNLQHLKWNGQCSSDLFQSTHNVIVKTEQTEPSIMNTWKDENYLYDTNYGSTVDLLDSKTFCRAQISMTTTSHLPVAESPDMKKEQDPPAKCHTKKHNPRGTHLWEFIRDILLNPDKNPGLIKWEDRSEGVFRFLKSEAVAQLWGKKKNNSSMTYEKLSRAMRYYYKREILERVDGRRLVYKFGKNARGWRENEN
# Procedure, shortened: as §1
# SPI1 = SPI1 (Homo sapiens, UniProt P17947 1-270); settings: protein: recombinant; tags: N-terminal GST; dsDNA, one strand shown
# Procedure, shortened: as §1
# SPIB = SPIB (Homo sapiens, UniProt Q01892 1-262); settings: protein: recombinant; tags: N-terminal GST; dsDNA, one strand shown
# Chain of SPIB (Q01892 whole entry): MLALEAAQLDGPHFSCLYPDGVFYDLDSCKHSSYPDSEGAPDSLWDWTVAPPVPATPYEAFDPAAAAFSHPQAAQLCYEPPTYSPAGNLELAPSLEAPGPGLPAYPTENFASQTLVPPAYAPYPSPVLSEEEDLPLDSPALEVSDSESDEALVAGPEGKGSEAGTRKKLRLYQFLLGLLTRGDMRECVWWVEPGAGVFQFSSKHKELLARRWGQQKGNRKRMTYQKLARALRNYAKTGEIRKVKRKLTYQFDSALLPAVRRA
# Procedure, shortened: as §1
# ELK3 = biological target: T6, ELK3 (Homo sapiens, UniProt P41970 1-407); settings: protein: recombinant; tags: N-terminal GST; dsDNA, one strand shown
# T6 sequence: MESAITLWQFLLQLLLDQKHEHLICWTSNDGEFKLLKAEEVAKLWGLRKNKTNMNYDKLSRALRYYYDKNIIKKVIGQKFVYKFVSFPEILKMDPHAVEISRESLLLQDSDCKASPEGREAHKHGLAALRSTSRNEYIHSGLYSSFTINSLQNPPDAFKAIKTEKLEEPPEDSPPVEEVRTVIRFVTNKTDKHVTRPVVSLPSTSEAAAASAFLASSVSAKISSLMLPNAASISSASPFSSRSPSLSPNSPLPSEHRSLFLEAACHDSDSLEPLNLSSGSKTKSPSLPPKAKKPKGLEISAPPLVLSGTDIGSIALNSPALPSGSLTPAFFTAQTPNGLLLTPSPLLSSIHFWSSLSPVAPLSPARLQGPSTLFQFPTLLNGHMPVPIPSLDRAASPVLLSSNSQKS
# Procedure, shortened: as §1
# FEV = biological target: T7, FEV (Homo sapiens, UniProt Q99581 1-238); settings: protein: recombinant; tags: N-terminal GST; dsDNA, one strand shown
# T7 sequence: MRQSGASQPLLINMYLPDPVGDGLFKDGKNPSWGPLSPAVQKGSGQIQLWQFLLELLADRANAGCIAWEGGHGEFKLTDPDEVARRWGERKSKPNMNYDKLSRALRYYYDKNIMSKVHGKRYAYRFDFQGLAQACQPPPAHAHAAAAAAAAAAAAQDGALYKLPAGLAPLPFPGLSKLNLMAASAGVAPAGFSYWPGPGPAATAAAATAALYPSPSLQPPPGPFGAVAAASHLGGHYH
# Procedure, shortened: as §1
# ETV5 = ETV5 (Homo sapiens, UniProt P41161 1-510); settings: protein: recombinant; tags: N-terminal GST; dsDNA, one strand shown
# Chain of ETV5 (P41161 whole entry): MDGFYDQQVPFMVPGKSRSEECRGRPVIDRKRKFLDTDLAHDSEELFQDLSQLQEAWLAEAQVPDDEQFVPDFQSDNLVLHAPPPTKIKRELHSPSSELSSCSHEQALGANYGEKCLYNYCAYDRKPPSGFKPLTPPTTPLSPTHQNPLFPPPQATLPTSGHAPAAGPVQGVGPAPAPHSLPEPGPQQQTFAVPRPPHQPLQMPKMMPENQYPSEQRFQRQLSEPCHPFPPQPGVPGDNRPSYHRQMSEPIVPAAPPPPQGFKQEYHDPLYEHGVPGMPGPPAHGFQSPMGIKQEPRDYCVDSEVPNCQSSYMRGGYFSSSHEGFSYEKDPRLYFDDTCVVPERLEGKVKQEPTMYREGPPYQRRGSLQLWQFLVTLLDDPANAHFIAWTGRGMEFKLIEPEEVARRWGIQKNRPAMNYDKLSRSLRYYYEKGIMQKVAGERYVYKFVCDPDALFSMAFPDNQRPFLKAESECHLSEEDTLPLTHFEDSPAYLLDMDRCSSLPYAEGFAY
# Procedure, shortened: as §1
# HSF1 = HSF1 (Homo sapiens, UniProt Q00613 1-529); settings: protein: recombinant; tags: N-terminal GST; chain copies: 3; dsDNA, one strand shown
# Chain of HSF1 (Q00613 whole entry): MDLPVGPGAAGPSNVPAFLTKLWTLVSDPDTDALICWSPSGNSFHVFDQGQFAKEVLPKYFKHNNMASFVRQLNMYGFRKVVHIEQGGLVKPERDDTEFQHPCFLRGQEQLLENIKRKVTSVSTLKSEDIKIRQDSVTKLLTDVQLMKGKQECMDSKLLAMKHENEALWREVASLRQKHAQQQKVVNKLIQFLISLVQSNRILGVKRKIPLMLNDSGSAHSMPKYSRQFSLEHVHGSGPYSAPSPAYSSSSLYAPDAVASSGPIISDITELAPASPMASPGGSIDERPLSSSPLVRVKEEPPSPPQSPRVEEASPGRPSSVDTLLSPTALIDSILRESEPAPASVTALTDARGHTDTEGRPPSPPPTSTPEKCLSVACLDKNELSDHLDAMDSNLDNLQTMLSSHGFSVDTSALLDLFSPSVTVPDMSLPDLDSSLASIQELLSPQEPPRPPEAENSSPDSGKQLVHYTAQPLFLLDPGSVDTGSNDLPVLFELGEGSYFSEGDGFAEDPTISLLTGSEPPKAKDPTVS
# Procedure, shortened: as §1
# SPIC = biological target: T8, SPIC (Homo sapiens, UniProt Q8N5J4 1-248); settings: protein: recombinant; tags: N-terminal GST; dsDNA, one strand shown
# T8 sequence: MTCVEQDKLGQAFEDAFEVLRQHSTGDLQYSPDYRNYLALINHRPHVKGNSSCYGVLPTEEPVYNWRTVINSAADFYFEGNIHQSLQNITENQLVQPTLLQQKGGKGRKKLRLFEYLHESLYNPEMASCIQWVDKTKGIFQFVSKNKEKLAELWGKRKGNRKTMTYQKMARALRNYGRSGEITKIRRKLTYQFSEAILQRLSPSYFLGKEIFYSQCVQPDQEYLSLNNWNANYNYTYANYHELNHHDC
# Procedure, shortened: as §1
# ELF4 = ELF4 (Homo sapiens, UniProt Q99607 1-663); settings: protein: recombinant; tags: N-terminal GST; dsDNA, one strand shown
# Chain of ELF4 (Q99607 whole entry): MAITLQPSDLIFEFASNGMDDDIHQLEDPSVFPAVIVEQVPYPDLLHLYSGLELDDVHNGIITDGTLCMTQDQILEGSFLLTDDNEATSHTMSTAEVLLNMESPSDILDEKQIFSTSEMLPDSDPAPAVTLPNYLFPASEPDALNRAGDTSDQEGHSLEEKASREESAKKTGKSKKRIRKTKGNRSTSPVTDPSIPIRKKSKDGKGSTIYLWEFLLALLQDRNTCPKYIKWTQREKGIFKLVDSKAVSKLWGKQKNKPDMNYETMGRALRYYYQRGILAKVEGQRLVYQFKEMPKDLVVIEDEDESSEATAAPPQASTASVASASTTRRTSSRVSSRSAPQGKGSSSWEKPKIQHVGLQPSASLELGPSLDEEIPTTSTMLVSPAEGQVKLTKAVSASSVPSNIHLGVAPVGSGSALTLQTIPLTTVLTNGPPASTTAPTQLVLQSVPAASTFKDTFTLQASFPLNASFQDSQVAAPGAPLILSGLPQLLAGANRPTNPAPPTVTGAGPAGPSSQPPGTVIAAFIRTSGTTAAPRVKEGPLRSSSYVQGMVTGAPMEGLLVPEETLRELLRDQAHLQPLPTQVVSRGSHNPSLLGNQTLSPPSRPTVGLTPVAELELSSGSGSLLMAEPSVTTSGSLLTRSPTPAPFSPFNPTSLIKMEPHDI
# Procedure, shortened: as §1
# ELK4 = biological target: T9, ELK4 (Homo sapiens, UniProt P28324-2 1-405); settings: protein: recombinant; tags: N-terminal GST; dsDNA, one strand shown
# T9 sequence: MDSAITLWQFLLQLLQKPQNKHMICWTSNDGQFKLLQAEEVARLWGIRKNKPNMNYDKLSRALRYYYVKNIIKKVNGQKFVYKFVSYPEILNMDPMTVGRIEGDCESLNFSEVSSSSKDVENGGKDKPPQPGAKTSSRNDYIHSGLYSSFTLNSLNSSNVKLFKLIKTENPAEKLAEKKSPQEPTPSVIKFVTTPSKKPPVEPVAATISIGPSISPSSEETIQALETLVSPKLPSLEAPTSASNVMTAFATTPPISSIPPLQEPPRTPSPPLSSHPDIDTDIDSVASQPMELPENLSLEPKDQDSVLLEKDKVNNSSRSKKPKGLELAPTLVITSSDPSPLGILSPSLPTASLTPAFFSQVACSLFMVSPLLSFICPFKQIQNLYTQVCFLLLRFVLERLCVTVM
# Procedure, shortened: as §1
# ETV2 = biological target: T10, ETV2 (Homo sapiens, UniProt O00321 1-342); settings: protein: recombinant; tags: N-terminal GST; dsDNA, one strand shown
# T10 sequence: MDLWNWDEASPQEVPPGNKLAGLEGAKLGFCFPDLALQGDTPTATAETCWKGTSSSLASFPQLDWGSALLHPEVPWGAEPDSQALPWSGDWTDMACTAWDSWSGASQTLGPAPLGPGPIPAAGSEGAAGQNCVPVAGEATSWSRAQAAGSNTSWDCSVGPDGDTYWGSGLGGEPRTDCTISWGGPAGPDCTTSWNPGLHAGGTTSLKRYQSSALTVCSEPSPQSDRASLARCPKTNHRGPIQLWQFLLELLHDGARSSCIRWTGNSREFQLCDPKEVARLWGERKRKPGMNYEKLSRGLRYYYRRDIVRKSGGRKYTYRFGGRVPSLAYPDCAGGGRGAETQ
# Procedure, shortened: as §1
# ELF3 = biological target: T11, ELF3 (Homo sapiens, UniProt P78545 1-371); settings: protein: recombinant; tags: N-terminal GST; dsDNA, one strand shown
# T11 sequence: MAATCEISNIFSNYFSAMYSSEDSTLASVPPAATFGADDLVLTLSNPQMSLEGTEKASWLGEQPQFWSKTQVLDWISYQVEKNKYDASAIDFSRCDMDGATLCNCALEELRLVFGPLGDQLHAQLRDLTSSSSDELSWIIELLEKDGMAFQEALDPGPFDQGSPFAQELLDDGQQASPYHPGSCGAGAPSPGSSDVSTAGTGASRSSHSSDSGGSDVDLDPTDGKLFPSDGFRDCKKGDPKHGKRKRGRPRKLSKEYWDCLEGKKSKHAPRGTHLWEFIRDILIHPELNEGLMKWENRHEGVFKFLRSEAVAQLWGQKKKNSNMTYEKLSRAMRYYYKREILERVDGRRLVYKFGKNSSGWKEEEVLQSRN
# Procedure, shortened: as §1
# CRX = CRX (Homo sapiens, UniProt O43186 1-299); settings: protein: recombinant; tags: N-terminal GST; dsDNA, one strand shown
# Chain of CRX (O43186 whole entry): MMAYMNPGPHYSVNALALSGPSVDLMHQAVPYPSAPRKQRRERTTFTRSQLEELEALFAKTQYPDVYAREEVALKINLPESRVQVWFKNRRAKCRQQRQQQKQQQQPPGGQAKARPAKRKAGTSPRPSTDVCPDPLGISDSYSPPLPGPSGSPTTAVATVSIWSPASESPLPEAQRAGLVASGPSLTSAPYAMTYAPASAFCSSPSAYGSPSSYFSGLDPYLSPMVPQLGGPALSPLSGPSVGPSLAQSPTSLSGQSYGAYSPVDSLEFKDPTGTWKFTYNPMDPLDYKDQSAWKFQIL
# Procedure, shortened: as §1
# ETV1 = ETV1 (Homo sapiens, UniProt P50549 1-477); settings: protein: recombinant; tags: N-terminal GST; dsDNA, one strand shown
# Chain of ETV1 (P50549 whole entry): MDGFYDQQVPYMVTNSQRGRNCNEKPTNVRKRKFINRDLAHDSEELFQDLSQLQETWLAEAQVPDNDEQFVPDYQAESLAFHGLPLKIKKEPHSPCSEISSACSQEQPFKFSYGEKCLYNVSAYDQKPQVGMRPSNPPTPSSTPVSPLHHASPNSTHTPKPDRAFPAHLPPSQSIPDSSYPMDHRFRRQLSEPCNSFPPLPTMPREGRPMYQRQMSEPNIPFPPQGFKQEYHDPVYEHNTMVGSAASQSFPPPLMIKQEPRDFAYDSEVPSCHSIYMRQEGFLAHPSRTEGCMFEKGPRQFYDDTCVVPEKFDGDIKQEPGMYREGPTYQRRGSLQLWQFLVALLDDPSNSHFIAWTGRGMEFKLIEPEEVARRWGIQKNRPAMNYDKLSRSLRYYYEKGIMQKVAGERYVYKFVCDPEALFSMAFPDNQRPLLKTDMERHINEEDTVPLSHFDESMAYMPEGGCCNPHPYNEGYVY
# Procedure, shortened: as §1
sequence,measurement,setting,value
GCTTGC,binding signal,FLI1,"1.41 fold enrichment (6-mer frequency, TF over GST control)"
same,binding signal,ELK1,"1.28 fold enrichment (6-mer frequency, TF over GST control)"
same,binding signal,GABPA,"1.21 fold enrichment (6-mer frequency, TF over GST control)"
same,binding signal,ERG,"1.14 fold enrichment (6-mer frequency, TF over GST control)"
same,binding signal,ELF1,"1.25 fold enrichment (6-mer frequency, TF over GST control)"
same,binding signal,EHF,"1.28 fold enrichment (6-mer frequency, TF over GST control)"
same,binding signal,SPI1,"1.18 fold enrichment (6-mer frequency, TF over GST control)"
same,binding signal,SPIB,"1.24 fold enrichment (6-mer frequency, TF over GST control)"
same,binding signal,ELK3,"1.3 fold enrichment (6-mer frequency, TF over GST control)"
same,binding signal,FEV,"1.2 fold enrichment (6-mer frequency, TF over GST control)"
same,binding signal,ETV5,"1.22 fold enrichment (6-mer frequency, TF over GST control)"
same,binding signal,HSF1,"1.1 fold enrichment (6-mer frequency, TF over GST control)"
same,binding signal,SPIC,"1.44 fold enrichment (6-mer frequency, TF over GST control)"
same,binding signal,ELF4,"1.09 fold enrichment (6-mer frequency, TF over GST control)"
same,binding signal,ELK4,"1.34 fold enrichment (6-mer frequency, TF over GST control)"
same,binding signal,ETV2,"1.31 fold enrichment (6-mer frequency, TF over GST control)"
same,binding signal,ELF3,"1.03 fold enrichment (6-mer frequency, TF over GST control)"
same,binding signal,CRX,"1.14 fold enrichment (6-mer frequency, TF over GST control)"
same,binding signal,ETV1,"1.25 fold enrichment (6-mer frequency, TF over GST control)"
